This note sets out measurements from PubChem BioAssay AID1508615 (Milbrandt Lab, Department of Genetics, Washington …, 2020).

Screen size: about 1,600 compounds; about 20 (1%) were called active.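 Rule for the calls: active = ratio of uncleaved NAD to its breakdown product ADP-ribose above 4, meaning the enzyme was inhibited; inactive = the rest.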 For the sample, actives were picked, then their nearest neighbours and some compounds at random.

NAD(+) hydrolase SARM1 (Homo sapiens), sequence (Q6SZW1 whole entry, looked up): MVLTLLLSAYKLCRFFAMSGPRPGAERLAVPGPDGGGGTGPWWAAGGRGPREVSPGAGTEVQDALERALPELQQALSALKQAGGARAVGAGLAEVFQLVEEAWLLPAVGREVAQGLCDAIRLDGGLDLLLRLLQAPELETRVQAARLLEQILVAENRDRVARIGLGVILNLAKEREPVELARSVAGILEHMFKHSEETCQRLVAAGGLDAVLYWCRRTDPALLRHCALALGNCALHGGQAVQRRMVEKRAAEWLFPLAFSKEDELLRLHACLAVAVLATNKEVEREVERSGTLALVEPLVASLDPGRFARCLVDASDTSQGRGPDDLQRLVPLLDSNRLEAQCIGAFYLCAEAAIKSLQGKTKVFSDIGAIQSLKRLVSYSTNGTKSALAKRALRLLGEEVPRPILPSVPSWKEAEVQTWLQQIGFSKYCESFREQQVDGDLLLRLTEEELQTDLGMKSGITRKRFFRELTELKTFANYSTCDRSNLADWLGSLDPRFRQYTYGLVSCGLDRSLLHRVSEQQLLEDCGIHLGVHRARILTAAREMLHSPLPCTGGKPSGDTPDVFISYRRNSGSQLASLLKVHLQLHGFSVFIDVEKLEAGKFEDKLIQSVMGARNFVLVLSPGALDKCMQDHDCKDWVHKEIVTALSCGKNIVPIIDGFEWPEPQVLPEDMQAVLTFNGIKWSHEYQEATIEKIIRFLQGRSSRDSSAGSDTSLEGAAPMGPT

This experiment addresses NAD(+) hydrolase SARM1 (Homo sapiens) (UniProt Q6SZW1). Kind of experiment: SARM1 TIR NADase inhibitors by HPLC, primary screen, cell lysate, HPLC readout (AID 1508615).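 Note: substrate NAD at 5 µM with 60 min at 37 °C.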 Conditions: HEK293T SAM-TIR lysate, at 5 µM, stronger effect = higher value.
`COC(=O)c1nc(-c2ccc3c(n2)C(=O)C(N)=C(OC)C3=O)c(N)c(-c2ccc(OC)c(OC)c2O)c1C`: the NAD/ADPR ratio is 3 (inactive). On to `CCN(CC)c1ccc(C=C2C(=O)NC(=S)NC2=O)cc1`, for which the NAD/ADPR ratio is 5.3 (active). On to `N#CC12CNCC1CN=N2` (stereo not given), for which the NAD/ADPR ratio is 3 (inactive). Consider `NC(=O)c1ccc(C(=O)Nc2ccc([As](=O)(O)O)cc2)cc1`, for which the NAD/ADPR ratio is 3 (inactive). Consider `O=C1NC(=O)C(=Cc2ccc3ccccc3c2)C(=O)N1`, for which the NAD/ADPR ratio is 3 (inactive). Turning to `CC1=CC(O)C(O)C2(C)C1CC1OC(=O)C(O)C3C(C)C(O)C4(O)OCC13C42` (stereo not given), the NAD/ADPR ratio is 3 (inactive). Regarding `COC12C(COC(N)=O)C3=C(C(=O)C(C)=C(N)C3=O)N1CC1C2N1C` (stereo not given), the NAD/ADPR ratio is 3 (inactive). With `CC1=C(O)C(=O)C=C2C1=CC=C1[C@@]2(C)CC[C@@]2(C)[C@@H]3C[C@](C)(C(=O)O)CC[C@]3(C)CC[C@]12C`, the NAD/ADPR ratio was 12.8 (active). For `O=C1CCC2(O)[C@@H]3Cc4ccc(O)c5c4[C@]2(CCN3Cc2ccoc2)C1O5` (stereo not given in full) the value was 3 (inactive); for `COc1cc(C=C2C(=O)NC(=O)NC2=O)ccc1O`, 3 (inactive).
